Measurements published in PubChem BioAssay (NCI).
Compounds without any hit were thinned out: in the full panel of roughly 83,000, 20% have a hit.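 48-hour exposure, single concentration, 96-well plates; percent growth endpoint where 0 means no net growth. Active: below 10.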 Activity calls are given as the source filed them.

Legend:
Test in all cases: NCI-60 one-dose screen, 48 h (100 = growth as untreated, 0 = no growth, -100 = all killed)
[1] = system: HCT-15 colon; details: 10 µM unless noted
[2] = system: HT29 colon; details: 10 µM unless noted
[3] = system: SNB-75 CNS; details: 10 µM unless noted
[4] = system: U251 CNS; details: 10 µM unless noted
[5] = system: SK-MEL-5 melanoma; details: 10 µM unless noted
[6] = system: UACC-62 melanoma; details: 10 µM unless noted
[7] = system: LOX IMVI melanoma; details: 10 µM
[8] = system: SK-MEL-28 melanoma; details: 10 µM unless noted
[9] = system: SK-MEL-2 melanoma; details: 10 µM unless noted
[10] = system: EKVX NSCLC; details: 10 µM unless noted
[11] = system: UO-31 renal; details: 10 µM unless noted
[12] = system: TK-10 renal; details: 10 µM unless noted
[13] = system: ACHN renal; details: 10 µM unless noted
[14] = system: CAKI-1 renal; details: 10 µM unless noted
[15] = system: A498 renal; details: 10 µM unless noted
[16] = system: CCRF-CEM leukemia; details: 10 µM unless noted
[17] = system: MOLT-4 leukemia; details: 10 µM unless noted
[18] = system: SNB-19 CNS; details: 10 µM unless noted
[19] = system: PC-3 prostate; details: 10 µM unless noted
[20] = system: SN12C renal; details: 10 µM unless noted

Measured: growth

CCN(CC)c1ccnc(CNCCSC(c2ccccc2)(c2ccccc2)c2ccc(C)cc2)c1
active: [1] -92.4% | [2] -80.5% | [3] -51.2% | [4] -93% | [5] -99.6% | [6] -96.2% | [7] -99.6% | [8] -97.5% | [9] -92% | [10] -84.9% | [11] -20.8% | [12] -85.7% | [13] -53% | [14] -92.3% | [15] -96.8% | [16] -40.9% | [17] -30.9%

COc1ccc(-c2nc3cc(C)ccc3n2CC(=O)N=Nc2c(O)[nH]c3ccccc23)cc1
inactive: [18] 19.1% | [9] 58% | [10] 46% | [11] 53.7% | [12] 73.6% | [14] 53.3% | [15] 102%
active: [1] -64.7% | [2] -28.2% | [4] 5.59% | [19] 8.89% | [5] -93% | [6] -37.2% | [7] -63.5% | [8] -57.5% | [20] -91.7% | [13] -12.5%

CCOC(=O)c1ccc(Nc2nc(NN)nc(-c3ccc(F)cc3)c2C#N)cc1
inactive: [1] 109% | [2] 97.6% | [18] 100% | [4] 115% | [19] 103% | [5] 102% | [6] 91.3% | [7] 112% | [8] 109% | [9] 115% | [10] 120% | [20] 103% | [11] 88.3% | [12] 104% | [13] 103% | [14] 108% | [15] 101% | [16] 91.9% | [17] 89.8%

COc1cccc(/C=C/C(=O)c2ccc(OC)c(S(N)(=O)=O)c2)c1
active: [1] -7.46% | [2] 4.06% | [4] -31.2% | [7] -69.9% | [11] 2.53% | [13] -40.4%
inactive: [3] 20.6% | [19] 48% | [6] 52.6% | [8] 60.8% | [9] 96.5% | [10] 49.4% | [20] 14.5% | [12] 21.2% | [14] 26.5% | [15] 115%

S=c1c2ccccc2nc2n1CCc1c-2[nH]c2ccccc12
inactive: [1] 68.9% | [2] 78.8% | [4] 73.8% | [5] 67% | [8] 74.8% | [9] 72.9% | [10] 50.6% | [20] 60.9% | [11] 56.8% | [12] 69% | [13] 42.4% | [14] 36.6% | [15] 112% | [16] 96.2% | [17] 74.1%
active: [3] 0.815%

Cc1ccccc1[C@H]1C(C(=O)c2ccc(Cl)cc2)C2(N[C@@H]1c1ccccc1)C(=O)Nc1ccc(Cl)cc12 (some centres not stated)
inactive: [18] 17.4% | [15] 50%
active: [1] -69.1% | [2] -88.5% | [4] -82.9% | [19] -26.9% | [5] 0.559% | [6] -55.5% | [7] -100% | [8] -23.4% | [9] -64% | [10] -20.6% | [20] -95.4% | [11] 0.337% | [12] 9% | [13] -9.02% | [14] 8.92% | [16] -14.9% | [17] -17.5%

Cc1ccc([C@H]2C(C(=O)c3ccc(Cl)cc3)C3(N[C@@H]2c2ccccc2)C(=O)Nc2ccccc23)cc1 (some centres not stated)
inactive: [1] 35.6% | [2] 17.8% | [18] 41% | [4] 48.6% | [5] 34.3% | [6] 13.4% | [7] 25.5% | [8] 32.8% | [9] 15.6% | [10] 29.6% | [11] 17.7% | [12] 40.8% | [13] 22.5% | [14] 32% | [15] 75.5% | [16] 14.7%
active: [19] 2.35% | [20] 4.19% | [17] -26.6%

CN(C)CCOc1ccc(C(=O)C2[C@H](c3ccc(Cl)cc3)[C@@H](c3ccccc3)NC23C(=O)Nc2ccccc23)cc1 (some centres not stated)
active: [2] -69.3% | [7] -94.3%
inactive: [1] 12% | [18] 83.8% | [4] 11.9% | [19] 41.9% | [5] 83.7% | [6] 78.8% | [8] 94.6% | [9] 112% | [10] 77.2% | [20] 69.1% | [11] 59% | [12] 117% | [13] 88.3% | [14] 58% | [15] 112% | [16] 86.3%

CCCCSc1nc(Nc2ccc(S(N)(=O)=O)cc2)c(C#N)c(-c2ccc(Cl)cc2)n1
inactive: [18] 45.5% | [19] 55.8% | [5] 59.6% | [6] 48.4% | [8] 63% | [9] 118% | [10] 34.7% | [11] 14.6% | [12] 77.1% | [14] 55% | [15] 108% | [16] 95% | [17] 52.8%
active: [1] -8.65% | [2] 8.86% | [4] -55.7% | [7] -99.9% | [20] -20.3% | [13] -66.9%

C=C1CCC2C3(C)COC(c4ccccc4)OC3CCC2(C)C1CC(NCc1ccccc1)C1=CCOC1=O (configuration not stated)
inactive: [1] 87.1% | [2] 73.5% | [18] 73.6% | [4] 77.3% | [19] 31.6% | [5] 69.9% | [6] 70.1% | [7] 74.3% | [8] 94.2% | [9] 101% | [10] 73.8% | [20] 79.4% | [11] 56.7% | [12] 76% | [13] 86.4% | [14] 58.1% | [15] 76.6% | [16] 101%

Cc1ccccc1[C@H]1C(C(=O)c2ccc(Cl)cc2)C2(N[C@@H]1c1ccccc1)C(=O)Nc1ccccc12 (some centres not stated)
active: [1] -14% | [2] -88.7% | [4] -58.1% | [19] -22.6% | [5] -72.2% | [6] -83.5% | [7] -100% | [8] -34.3% | [9] -76.3% | [10] -15.6% | [20] -94.9% | [11] 0.424% | [12] -8.15% | [13] -13.9% | [14] 3.96% | [15] -8.76% | [16] -13.8%
inactive: [18] 16.2%

O=C(C1=CNC(=S)NC1c1ccc(O)cc1)c1cc2ccccc2oc1=O (configuration not stated)
inactive: [1] 104% | [2] 106% | [18] 97.7% | [4] 102% | [19] 86.7% | [5] 101% | [6] 95.8% | [7] 91.5% | [8] 118% | [9] 101% | [10] 107% | [20] 99.3% | [11] 72.4% | [12] 130% | [13] 108% | [14] 87.6% | [15] 139% | [16] 92% | [17] 94.1%

Cn1cc(-c2cc3nc(-c4cn(C)c5ncccc45)cc(N)n3n2)c2ccccc21
active: [1] 9.76% | [2] -6.2% | [4] -8.69% | [5] -69.3% | [6] -0.244% | [7] -56.8% | [8] -22.5% | [20] -38.2% | [11] 8.84% | [13] -73.3% | [14] -23.2% | [15] -2.42% | [16] 0.438% | [17] -21.3%
inactive: [18] 37.7% | [19] 27.2% | [9] 15.2% | [10] 43.7% | [12] 80.3%

CC(=O)c1cc(C(=O)c2ccccc2)n2c1ccc1ccccc12
inactive: [1] 104% | [2] 109% | [18] 98% | [4] 106% | [19] 81% | [5] 104% | [6] 86.9% | [7] 96.7% | [8] 122% | [9] 117% | [10] 98.5% | [20] 90.6% | [11] 55.5% | [12] 142% | [13] 91.7% | [14] 79.6% | [15] 129% | [16] 108% | [17] 87.6%

NS(=O)(=O)c1ccc(CCNC(=O)CSc2ccc(-c3ccc(Br)cc3)nn2)cc1
inactive: [1] 97.4% | [2] 82.6% | [18] 61.5% | [4] 76% | [19] 74% | [5] 28.4% | [6] 66.8% | [7] 59.8% | [8] 78.1% | [9] 56.4% | [10] 74.3% | [20] 80.7% | [11] 56.4% | [12] 72.2% | [13] 59.6% | [14] 65.3% | [15] 78.4% | [16] 54.3% | [17] 39%

CN1CCN(c2ccc(C(=O)/C=C/c3ccc(Br)cc3)cc2)CC1
inactive: [3] 28.3% | [8] 37.7% | [9] 85.4% | [10] 51.8% | [20] 13.9% | [11] 18.8% | [12] 38.4% | [13] 30.8% | [14] 30.8% | [15] 96%
active: [1] 8.41% | [2] 6.76% | [4] -75.7% | [6] -9.44% | [7] -13.4%
